Compound activity (PubChem BioAssay)
D1 potentiator: potentiators of human D1 dopamine receptor. P21728. HEK293 TREx D1 cells, calcium flux, dopamine EC20 potentiation. potentiation, % at 10 µM. actives 0.036% (n = 360,000). AID 504651; in the data active = potentiation above about 30%; note: 0% is about no effect
Target sequence (P21728 whole entry, looked up): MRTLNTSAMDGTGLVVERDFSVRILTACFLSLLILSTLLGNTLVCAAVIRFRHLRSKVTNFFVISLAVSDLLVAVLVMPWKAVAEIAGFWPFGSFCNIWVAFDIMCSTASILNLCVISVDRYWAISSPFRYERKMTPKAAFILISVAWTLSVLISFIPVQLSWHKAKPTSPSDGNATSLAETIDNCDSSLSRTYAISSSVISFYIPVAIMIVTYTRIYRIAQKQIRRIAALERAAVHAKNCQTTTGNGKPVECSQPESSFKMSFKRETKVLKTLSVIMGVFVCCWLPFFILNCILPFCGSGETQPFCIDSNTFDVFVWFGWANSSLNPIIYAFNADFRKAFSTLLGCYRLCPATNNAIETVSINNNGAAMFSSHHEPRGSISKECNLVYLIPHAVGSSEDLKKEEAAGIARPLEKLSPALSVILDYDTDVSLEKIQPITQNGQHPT
D1 antagonist: antagonists of human D1 dopamine receptor; HEK293 TREx D1 cells, calcium flux, dopamine EC80; active compounds read low; activity change, negative = inhibition, % at 10 µM; actives 3.2% (n = 360,000); in the data active = activity change below about -30%; note: % is set by controls: 0 for no effect and ±100 for the full control effect
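Calcium flux readout: force-coupled, inducible Hek293 Trex D1 line, cells induced overnight at 30 C with tetracycline, dye-loaded 30–90 min at RT. Antagonism scored against EC80 dopamine challenge given 180 s after compound.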
TRHR ag: activates the human TRH receptor | P34981 | TRHR cells, calcium flux fluo-8, FDSS agonist mode | activation, % at 2 µM | actives 0.18% (n = 360,000) | AID 493084; note: 0% is about no effect
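Read-out: compound-evoked intracellular calcium rise in TRHR cells, fluo-8 dye, kinetic FDSS fluorescence at 1 s/cycle following a 10-cycle baseline. Cells cultured overnight before dye loading (30 min–1.5 h, RT).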
TRHR PAM: allosterically enhances the human TRH receptor | enhancement, % at 2 µM | P34981 | AID 493056 | actives 0.66% (n = 360,000) | TRHR cells, fluo-8 calcium fluorescence, EC20 TRH enhancement; in the data active = enhancement above about 30%; note: 0% is about no effect
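Enhancer read-out: after compound pinning and an initial kinetic agonist-mode read, an EC20 of TRH (10 nM final) was injected and fluo-8 calcium signal (Ex 480/Em 530) followed at 1 s/cycle for 100 cycles in TRHR-expressing cells.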
D1 agonist: activates the human D1 dopamine receptor | activation, % at 2 µM | actives 1% (n = 360,000) | AID 504660 | HEK293 T-REx D1 cells, calcium flux, agonist mode | P21728; note: 0% is about no effect
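Agonism was scored from calcium flux recorded over 180 s (1 read/s) after pintool compound addition, following a 10-cycle baseline. Cells were inducible force-coupled HEK293 TREx D1, plated overnight at 30 C and loaded with no-wash calcium dye.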
An asterisk follows results filed as active. Most compounds without a hit are left out; they make up all but 4.7% or so of the library. Cut-off read from the data, not from the text of the source, unless noted: active = activation above about 30%; inactive = the rest.

SMILES	D1 potentiator	D1 antagonist	TRHR ag	TRHR PAM	D1 agonist
COc1cc2[nH]c(C(=O)NCc3ccccc3)cc2c(OC)c1OC	-9	-36*	-1	6	1
Clc1ccc(Cc2nc(-c3ccncc3)no2)cc1	1	-36*	-1	-2	11
COc1ccccc1NS(=O)(=O)c1ccc(C(=O)NCc2ccncc2)cc1	6	-26	0	3	-1
Cc1ccc(OCCC(=O)OCC(=O)NCCc2ccc(Cl)cc2)cc1	-5	-2	0	-7	5
Cc1nnc2n(c1=O)C(CS(=O)(=O)c1ccc3ccccc3c1)CS2 (configuration not stated)	1	-10	0	33*	-1
O=C(NCc1ccc2c(c1)OCO2)c1cc(COc2c(F)cccc2F)on1	-3	-13	-1	-2	14
CCOc1ccc(NC(=O)Cn2nc(SC)c(S(=O)(=O)c3ccccc3)c2N)cc1	2	-7	0	-2	2
O=C(CSc1nc(N2CCOCC2)nc(N2CCOCC2)n1)Nc1cccc(C(F)(F)F)c1	-2	-7	0	-1	6
NS(=O)(=O)c1ccc(Sc2ccccn2)c([N+](=O)[O-])c1	-4	-33*	-1	22	2
O=C(CSc1nc2ccccc2s1)NCC1CCCO1 (configuration not stated)	-8	-33*	0	7	1
COC(=O)Cn1c(CN2CCC(Cc3ccccc3)CC2)nc2c1c(=O)n(C)c(=O)n2C	-7	-36*	-1	-2	17
Cc1ccccc1NC(=O)CN1CCN(C)CC1	0	16	-1	15	10
O=C(COC(=O)COc1ccc(Cl)cc1)NC1CCCC1	2	-33*	-1	5	4
CCCNC(=O)COC(=O)c1cc(C)nc2ccccc12	0	5	0	-7	2
Cc1ccccc1OCC(=O)Nc1sc2c(c1C(=O)OC(C)C)CCCC2	2	4	-1	4	45*
CCOC(=O)Cn1c(=N)n(CCOc2cccc(C)c2)c2ccccc21	-2	-3	0	0	14
Nc1nc(COc2ccc(Cl)cc2)cs1	3	-5	0	38*	1
Cc1cccc(-n2ccnc2SCC(=O)Nc2cccc3ccccc23)c1	-4	1	-1	-3	0
CC(=O)c1cccc(NC(=O)c2ccc(-c3ccccc3[N+](=O)[O-])o2)c1	-8	-21	0	0	15
CC(C)N(Cc1nccn1C)C(=O)c1cc(COc2ccc3ncccc3c2)on1	1	-7	-1	0	8
COc1ccc(C(C(=O)NCCC(C)C)N(CCCO)C(=O)c2snc(C(N)=O)c2N)cc1OC (configuration not stated)	-4	-8	0	-2	3
COc1cccc(CSc2nc(-c3ccccc3F)nc3c2Cc2c(CO)cnc(C)c2O3)c1	4	5	0	9	0
CCCN1C(=O)/C(=C/c2ccncc2)SC1=S	-2	-5	-1	-1	0
CN(C)CCNC(=O)CN1C(=O)COc2ccc(S(=O)(=O)N3CCCC3)cc21	1	-6	0	-4	1
O=C1c2cccc3c(N4CCCCC4)ccc(c23)C(=O)N1CCO	-4	4	69*	10	109*
COc1ccc(C(CCNCc2ccc(N(C)C)cc2)c2ccccc2)cc1 (configuration not stated)	0	4	1	6	28
C/C(=N\NC(=O)c1nnn(-c2nonc2N)c1-c1cccs1)c1ccc(O)cc1	3	2	0	9	6
